Results: PubChem BioAssay (NCATS)
Records with an inconclusive call do not appear. Activity calls are given as the source filed them. Calls follow the shape of the dose curve; as a rule, active = well fitted curve in the direction sought with a large enough effect; inconclusive = small, poorly fitted or top-dose-only effect, or another doubt; inactive = no such curve, though single readings can be large; an effect the other way counts as inactive or inconclusive.

How the values were obtained:
[1] = test system: NIH3T3; test: Cytotoxic Profiling of Annotated Libraries Using Quantitative High-Throughput Screening (AID 1296008); conditions: Five cell lines viability, CellTiter-Glo ATP luminescence, 48-72 h; max response: active compounds read low; also: nearly all actives have a fitted effect of over 60% in size
How it was run: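 Cells exposed to compounds for 48 or 72 hr at 37 degrees Celsius. Viability read as ATP-coupled luminescence with CellTiter-Glo after 10 min at room temperature.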

[2] = test system: MCC-13; test: qHTS assay to identify novel small-molecules to repurpose for Merkel cell carcinoma treatment (AID 1296009); conditions: MCC and control cell lines, CellTiter-Glo viability, 72 h; series mostly up to 46 µM; also: nearly all actives have a fitted effect of over 60% in size
How it was run: (§1)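 Cells were treated for 72 hr at 37 degree celsius with compounds in 8- or 11-point dose response. Viability was read by CellTiter-Glo luminescence, normalized to no-cell (cytotoxicity) and DMSO controls.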

[3] = test system: MKL-1; test: as above; conditions: MCC and control cell lines, CellTiter-Glo viability, 72 h; series mostly up to 46 µM
How it was run: as §1

[4] = test system: MKL-2; test: as above; conditions: MCC and control cell lines, CellTiter-Glo viability, 72 h; series mostly up to 46 µM
How it was run: as §1

[5] = test system: UISO; test: as above; conditions: MCC and control cell lines, CellTiter-Glo viability, 72 h; series mostly up to 46 µM
How it was run: as §1

[6] = test system: WaGa; test: as above; conditions: MCC and control cell lines, CellTiter-Glo viability, 72 h; series mostly up to 46 µM
How it was run: as §1

[7] = test system: C33A; test: Primary qHTS to identify gynecologic anti-cancer compounds using libraries of approved drugs and bioactive compounds (AID 1345084); conditions: Gynecologic cancer cell panel viability, ATPlite luminescence, 48 h; series mostly up to 57.5 µM; also: nearly all actives have a fitted effect of over 55% in size
How it was run: (§2)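 ATP-based viability (ATPlite), 1,000 cells/well, 16 h pre-incubation, 48 h compound at 37 C, 5% CO2, 15 min RT before read.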

[8] = test system: HeLa; test: as above; conditions: Gynecologic cancer cell panel viability, ATPlite luminescence, 48 h; series mostly up to 57.5 µM
How it was run: as §2

[9] = test system: Hek293T; test: as above; conditions: Gynecologic cancer cell panel viability, ATPlite luminescence, 48 h, control line for the selectivity index; series mostly up to 57.5 µM
How it was run: as §2

[10] = test system: PA-1; test: as above; conditions: Gynecologic cancer cell panel viability, ATPlite luminescence, 48 h; series mostly up to 57.5 µM
How it was run: as §2

[11] = test system: MCC-26; test: qHTS assay to identify novel small-molecules to repurpose for Merkel cell carcinoma treatment (AID 1296009); conditions: MCC and control cell lines, CellTiter-Glo viability, 72 h; series mostly up to 46 µM; also: nearly all actives have a fitted effect of over 60% in size
How it was run: as §1

[12] = test system: CAOV3; test: Primary qHTS to identify gynecologic anti-cancer compounds using libraries of approved drugs and bioactive compounds (AID 1345084); conditions: Gynecologic cancer cell panel viability, ATPlite luminescence, 48 h; series mostly up to 57.5 µM; also: nearly all actives have a fitted effect of over 55% in size
How it was run: as §2

[13] = test system: CASKI; test: as above; conditions: Gynecologic cancer cell panel viability, ATPlite luminescence, 48 h; series mostly up to 57.5 µM
How it was run: as §2

[14] = test system: Es-2; test: as above; conditions: Gynecologic cancer cell panel viability, ATPlite luminescence, 48 h; series mostly up to 57.5 µM
How it was run: as §2

[15] = test system: JEG-3; test: as above; conditions: Gynecologic cancer cell panel viability, ATPlite luminescence, 48 h; series mostly up to 57.5 µM
How it was run: as §2

[16] = test system: OV90; test: as above; conditions: Gynecologic cancer cell panel viability, ATPlite luminescence, 48 h; series mostly up to 57.5 µM
How it was run: as §2

[17] = test system: SKOV3; test: as above; conditions: Gynecologic cancer cell panel viability, ATPlite luminescence, 48 h; series mostly up to 57.5 µM
How it was run: as §2

[18] = test system: HEK293T; test: qHTS assay to identify novel small-molecules to repurpose for Merkel cell carcinoma treatment (AID 1296009); conditions: MCC and control cell lines, CellTiter-Glo viability, 72 h; at 44.8 µM (top of the series) unless noted; also: nearly all actives have a fitted effect of over 60% in size
How it was run: as §1

[19] = test system: NIH3T3; test: as above; conditions: MCC and control cell lines, CellTiter-Glo viability, 72 h; at 44.8 µM (top of the series) unless noted
How it was run: as §1
% is scaled to controls: 0 for no effect and ±100 for the full control effect; potency is read from the fitted curve at half-maximal effect.

COC(=O)c1nc(Cl)c(Cl)nc1N
active: Potency [1] 10.6 µM | Potency [2] 0.944 µM | Potency [3] 1.33 µM | Potency [4] 0.299 µM | Potency [5] 6.68 µM | Potency [6] 1.5 µM | Potency [7] 8.91 µM | Potency [8] 7.08 µM | Potency [9] 14.1 µM | Potency [10] 14.1 µM

O=C(O)c1ccccc1Nc1cccc(C(F)(F)F)c1
inactive: max response [1] -2.26% | Potency [2] | Potency [11] | Potency [3] | Potency [4] | Potency [5] | Potency [6] | Potency [7] | Potency [12] | Potency [13] | Potency [14] | Potency [8] | Potency [9] | Potency [15] | Potency [16] | Potency [10]

CN(C)[C@@H]1C(=O)C(C(=O)NCN2CCCC2)=C(O)[C@@]2(O)C(=O)C3=C(O)c4c(O)cccc4[C@@](C)(O)C3C[C@@H]12 (some centres not stated)
inactive: max response [1] 1.26% | Potency [2] | Potency [3] | Potency [4] | Potency [5] | Potency [6] | Potency [7] | Potency [12] | Potency [13] | Potency [14] | Potency [8] | Potency [9] | Potency [15] | Potency [16] | Potency [10] | Potency [17]

CCNc1nc2c(ncn2[C@H]2C[C@H](O)[C@@H](CO)O2)c(=O)[nH]1
inactive: outcome [1] | outcome [18] | outcome [19] | Potency [7] | Potency [12] | Potency [13] | Potency [14] | Potency [8] | Potency [9] | Potency [15] | Potency [16] | Potency [10] | Potency [17]

CC1(C)[C@@H](O)CC[C@]2(C)[C@H]3C(=O)C=C4[C@@H]5C[C@@](C)(C(=O)O)CC[C@]5(C)CC[C@@]4(C)[C@]3(C)CC[C@@H]12
inactive: max response [1] -0.299% | outcome [18] | Potency [7] | Potency [12] | Potency [13] | Potency [14] | Potency [8] | Potency [9] | Potency [15] | Potency [16] | Potency [10]
active: Potency [17] 3.16 µM

CCCC(=O)OC[C@@H](OC(=O)CCC)[C@@H](OC(=O)CCC)[C@H](Cn1c2nc(=O)[nH]c(=O)c-2nc2cc(C)c(C)cc21)OC(=O)CCC
active: Potency [3] 6.68 µM | Potency [4] 3.35 µM | Potency [6] 4.22 µM
inactive: outcome [1] | Potency [2] | outcome [19] | Potency [7] | Potency [12] | Potency [13] | Potency [14] | Potency [8] | Potency [9] | Potency [10] | Potency [17]

O=C(CCN1CCN(CCO)CC1)N1c2ccccc2Sc2ccc(C(F)(F)F)cc21
inactive: max response [1] 1.15% | Potency [2] | Potency [11] | Potency [3] | Potency [4] | Potency [5] | Potency [6] | Potency [7] | Potency [13] | Potency [14] | Potency [8] | Potency [9] | Potency [15] | Potency [16] | Potency [10] | Potency [17]

O=C(O)Cc1ccc(-c2ccccc2)cc1
inactive: max response [1] -5.58% | Potency [2] | Potency [11] | Potency [3] | Potency [4] | Potency [5] | Potency [6] | Potency [7] | Potency [12] | Potency [13] | Potency [14] | Potency [8] | Potency [9] | Potency [15] | Potency [16] | Potency [10] | Potency [17]

[O-][n+]1ccccc1SSc1cccc[n+]1[O-]
active: Potency [1] 0.164 µM | Potency [2] 0.326 µM | Potency [11] 0.146 µM | Potency [3] 0.231 µM | Potency [4] 0.58 µM | Potency [5] 0.092 µM | Potency [6] 0.517 µM | Potency [7] 1.12 µM | Potency [12] 2.82 µM | Potency [13] 2.51 µM | Potency [14] 1 µM | Potency [9] 0.501 µM | Potency [15] 2 µM | Potency [16] 1.78 µM | Potency [10] 1.26 µM | Potency [17] 0.794 µM
inactive: Potency [8]

Cc1onc(-c2c(F)cccc2Cl)c1C(=O)N[C@@H]1C(=O)N2[C@@H]1SC(C)(C)[C@@H]2C(=O)O
inactive: max response [1] -7.78% | outcome [18] | Potency [12] | Potency [13] | Potency [14] | Potency [8] | Potency [9] | Potency [15] | Potency [16] | Potency [10] | Potency [17]

Cc1c(C(=O)O)c(O)cc2c1C(=O)c1c(O)c([C@@H]3O[C@H](CO)[C@@H](O)[C@H](O)[C@H]3O)c(O)c(O)c1C2=O
inactive: max response [1] -21.1% | Potency [2] | Potency [3] | Potency [4] | Potency [5] | Potency [6] | Potency [7] | Potency [12] | Potency [13] | Potency [14] | Potency [8] | Potency [9] | Potency [15] | Potency [10] | Potency [17]
